# PubChem BioAssay AID720650 (Broad Institute, 2013)
# A number with no mark means an inactive call. The source made the active and inactive calls. How the calls were made is not given here.
# Experiment: C difficile toxins, biochemical counterscreen, UDPG substrate absence, confirmatory dose response (AID 720650)
# Conditions: series mostly up to 19.5 µM; activity change, negative = inhibition: at the top concentration
SMILES,AC50,"activity change, negative = inhibition"
CN1C=CC(=CC=C2C=CC(=O)C=C2)C=C1,7.43 µM (active),–
Cc1ccc(-c2cc(C(=O)NNC(=O)c3csc(N4CCOCC4)n3)c3ccccc3n2)cc1,–,8.62%
COc1ccccc1N1CC(O)=C(c2nc3ccccc3s2)C1=N,> 39 µM,–
COc1ccccc1C1NC(=O)NC(C)=C1C(=O)OC1CCCCC1 (configuration not stated),–,-13.5%
Nc1ccc2c(c1)Nc1ccccc1CC2,9.36 µM (active),–
O=C(O)c1ccc(/C=N/NC(=S)NCCN2CCOCC2)cc1,–,-2.89%
Cc1ccc2sc(NNC(=O)C3COc4ccccc4O3)nc2c1C (configuration not stated),0.238 µM (active),–
CNC(=O)C[C@H]1CC[C@@H]2[C@H](COc3ccc(NS(=O)(=O)c4ccccc4C)cc3C(=O)N2C)O1,–,6.47% [at 21 µM]
Cc1cc(C)cc(N=C2NC(=O)CS2)c1,–,-5.57%
CCOc1ccccc1-n1c(C)nc2cc(C(=O)O)ccc21,–,7.93%
Cc1nn(C)cc1-c1n[nH]c(=S)n1-c1ccc(F)cc1,–,-5.26%
COc1cc(Cn2c(-c3ccc(O)c(OC)c3)nc3ccccc32)ccc1O,–,-12.9%
CC(=O)N1CC[C@@H]2[C@@H](CO)N(C)c3ccc(-c4ccccc4)cc3[C@@H]21,7.4 µM (active),–
Fc1ccc(-c2nc3ccc(Br)cn3c2Cc2ccccc2)cc1,–,-2.94%
COc1ccc(NC(=O)C2CC(=O)N(c3ccccc3F)C2)cc1S(=O)(=O)N1CCCCC1 (configuration not stated),–,5.52%
CCC(=O)N1CC[C@@H]2[C@@H](CO)N(C)c3ccc(-c4ccccc4)cc3[C@@H]21,6.31 µM (active),–
Nc1ncc(S(=O)(=O)c2ccc([N+](=O)[O-])cc2)s1,–,-5.28%
